In the library only some 4.1% were active in any assay of this set; here they are far more common.
Peg3 prom inh = Peg3 promoter activity inhibition; HeLa PEG-Prom luciferase reporter, luminescence, overnight; inhibition, % at 20 µM; 360,000 tested, 1.7% active; AID 588405;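 active = inhibition of at least 50% at 20 µM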
TROY NFkB inh = TROY signaling inhibition | inhibition, % at 10 µM | 360,000 tested, 0.98% active | AID 1347056 | Q293 LMP1-TROYcd NF-kB luciferase reporter, 4 h;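 active = compounds whose plate-normalised and pattern-corrected inhibition of the luciferase reporter signal at the single screening dose is 50% or more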
TWEAK Fn14 block = blocks TWEAK-Fn14 interaction in a reporter cell assay; inhibition, % at 10 µM; TWEAK-stimulated Fn14 reporter cells, luciferase luminescence, 8 h; 360,000 tested, 2% active; in the data active = inhibition above about 50%
LMP1 NFkB inh = inhibitors of Epstein-Barr LMP1-induced NF-kappaB reporter. LMP1-induced NF-kappaB luciferase reporter cells, luminescence. inhibition, % at 12.5 µM. 350,000 tested, 0.69% active; in the data active = inhibition above about 41%; inconclusive = no clear call, values can overlap the other calls
TRPM1 prom inh = reduces MITF-dependent TRPM1 promoter luciferase signal. SK-MEL-5 TRPM1 promoter luciferase, 24 h. inhibition, % at 12.5 µM. 330,000 tested, 0.83% active. AID 488899;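 active = mean inhibition across replicates of 60% or more, whatever share of single replicates reaches that level; inconclusive = some that reach 60%, reason not given; inactive = mean inhibition across replicates below 60%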
Shn3 inh set2 = Schnurri-3 reporter inhibition in Clone20 osteoblasts | inhibition, % at 12.5 µM | Clone20 osteoblast Shn3 3'UTR firefly luciferase, 24 h | 360,000 tested, 0.52% active;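 active = mean inhibition of at least 75% with every replicate also reaching 75%; inconclusive = mean inhibition at least 75% but some replicate below; inactive = mean inhibition below 75%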
Hits are given with their value; 0 = inactive; ? = inconclusive; - = no result given.

SMILES | Peg3 prom inh | TROY NFkB inh | TWEAK Fn14 block | LMP1 NFkB inh | TRPM1 prom inh | Shn3 inh set2
COC(=O)C(C)(C)ONC(=O)Nc1ccccc1 | 0 | 0 | 0 | 0 | 0 | 0
COc1ccc(CCNCC(O)COc2cccc(Br)c2)cc1 (centres undefined) | 74 | 0 | 0 | 0 | 0 | 0
CCCSc1nc2cc(S(=O)(=O)N3CCOCC3)ccc2n1CC | 0 | 0 | 0 | 67 | 0 | 0
Cc1nc(S/C(C(=O)O)=C2/C(=O)Nc3ccccc32)n[nH]1 | 0 | 0 | 0 | 0 | 0 | 0
CCn1cc(C2Nc3ccccc3C(=O)N2O)c(C)n1 (centres undefined) | 0 | 0 | 0 | 47 | 0 | 0
CCN(CC)C(=O)CSC(Nc1ccc(F)cc1)=C(C#N)C#N | 0 | 0 | 0 | 0 | 0 | -
O=C1/C(=C/c2ccc(S(=O)(=O)O)cc2S(=O)(=O)O)CCc2ccccc21 | - | 0 | 0 | - | - | -
COc1ccc(CNC(=O)c2sc(=O)n(Cc3ccc(S(=O)(=O)N(C)C)cc3)c2C)cc1 | 0 | 0 | 0 | - | - | 0
COc1ccc2cc3cc(C(=O)Nc4ccc5c(c4)OCCO5)oc3nc2c1 | 0 | 0 | 0 | 0 | 0 | 0
O=C(CCc1ccccc1O)N/N=C/c1ccc(Sc2cccc3cccnc23)o1 | 0 | 0 | 109 | 0 | 0 | 0
COc1cc(OC)cc(-c2cc3nc(C)c(CCC(=O)NC(C)CCc4ccco4)c(C)n3n2)c1 (centres undefined) | 0 | 0 | 0 | 0 | 0 | 0
COc1ccc(NC(=O)CSc2nnc(-c3cccc(O)c3)o2)cc1 | 0 | 0 | 0 | 0 | 0 | 0
NNc1nc2sc3c(c2c(=O)n1Cc1ccccc1)CCC3 | 0 | 0 | 0 | 0 | 0 | 0
C[C@H](CO)N1C[C@H](C)[C@@H](CN(C)S(=O)(=O)c2ccc(C#N)cc2)OCc2cnnn2CCCC1=O | 0 | 0 | 0 | 0 | - | 0
COc1ccc(N2C(=O)CC(Cc3ccccc3)C2=O)cc1 (centres undefined) | 0 | 0 | 0 | 0 | 0 | 0
O=C(COC(=O)c1ccc([N+](=O)[O-])o1)Nc1ccc(N2CCOCC2)cc1 | 0 | 0 | 0 | 0 | 0 | 0
Cc1ccc(C(=O)Nc2nc3ccc(S(C)(=O)=O)cc3s2)s1 | 0 | 0 | 0 | 0 | 0 | 0
C=CS(=O)(=O)N(Cc1ccc(Cl)c(Cl)c1)C[C@@H](O)CO | 69.2 | 0 | 0 | 0 | 0 | 0
COc1cc(CNCCN2CCOCC2)ccc1OCc1ccccc1Cl | 0 | - | 101 | 0 | 0 | 0
CN1/C(=C\C(=S)NC(=O)c2ccc([N+](=O)[O-])cc2)C(C)(C)c2ccccc21 | 0 | 0 | 58 | 0 | 0 | 0
CNC(=O)c1ccc(-c2cc3onc(-c4ccccc4)c3c(=O)n2C)cc1 | 0 | 0 | 0 | 0 | 0 | 0
CN(C)C(=O)c1cc2cc(Br)ccc2s1 | 0 | 0 | 0 | 0 | 0 | 0
OC(CNC1CCCCCC1)COc1cccc2ccccc12 (centres undefined) | 92 | 0 | 0 | 0 | 0 | 0
CNC(=O)CC1C(=O)N(c2ccc(OC)cc2)C(=S)N1NC(=O)c1cccc(F)c1 (centres undefined) | 69 | 84 | 0 | - | - | 0
C[C@H](NC(=O)c1[nH]cnc1C(=O)Nc1ccc(Cl)cc1)C(=O)OC(C)(C)C | 0 | 0 | 0 | 0 | 0 | 0
SMILES | Peg3 prom inh | TROY NFkB inh | TWEAK Fn14 block | LMP1 NFkB inh | TRPM1 prom inh | Shn3 inh set2
CCc1nc2ccc(C(=O)Nc3cccc(OCC(=O)N(C)C)c3)cn2c1N(CC)CCOC | 0 | 0 | 0 | - | - | 0
Cc1ccc(NC(=O)CSC2=C(C#N)C(c3ccco3)C3=C(CCCC3=O)N2)cc1 (centres undefined) | 0 | 0 | 0 | 0 | 0 | 0
COc1ccccc1NC(=O)NCc1ccco1 | 0 | 0 | 0 | 0 | 0 | 0
COc1cc(OC)c2c(-c3cccc(-c4ccc(OC)c(OC)c4)c3)cc(=O)oc2c1 | 0 | 0 | 97 | 0 | ? | 0
CCC(=O)N1CCc2cc(S(=O)(=O)CCC(=O)N3CCCC(C)C3)ccc21 (centres undefined) | 0 | 0 | 0 | 0 | 0 | 0
O=C(Nc1ccc(NS(=O)(=O)c2ccccc2)cc1)c1ccc(Cl)cc1 | 0 | 0 | 0 | 0 | 0 | 0
O=C(Nc1ccc(N2CCOCC2)cc1)c1cn2ccccc2n1 | 0 | 0 | 68 | 55 | 0 | 0
CC(C)C[C@@H](CN=[N+]=[N-])N1CCN(Cc2ccccc2)CCC1=O | 0 | 0 | 0 | 0 | 0 | 0
O=C1c2ccccc2NC(c2cccc(O)c2)N1O (centres undefined) | 0 | 83 | 0 | 0 | 0 | 0
CCCOP(=O)(OCCC)C(NC(=O)C(C)(C)C)c1ccccc1 (centres undefined) | 0 | 0 | 0 | 0 | 0 | 0
COc1ccc(NC(=O)Nc2ccc(F)c(F)c2)c(OC)c1 | 0 | 0 | 0 | 67 | 74 | 0
O=C(CNC(=O)c1ccccc1Cl)N/N=C/c1ccc([N+](=O)[O-])s1 | 0 | 0 | 0 | 0 | 0 | 0
CSc1ncccc1C(=O)Nc1ccc2c(c1)OCCO2 | 0 | 0 | 50 | 0 | 0 | 0
O=C(C1CCCCC1)N1CCN=C1SCc1cccnc1 | 0 | 0 | 0 | 0 | 0 | 0
C(=N\Nc1nc2ccccc2[nH]1)/c1c[nH]c2ccccc12 | 0 | 0 | 51 | 0 | 0 | 0
Cc1ccc(C(=O)Nc2ccc(C)c(S(=O)(=O)Nc3ccccc3Cl)c2)s1 | 0 | 0 | 0 | 0 | 0 | 0
CC(C)CCNC(=S)Nc1ccc2nc3n(c(=O)c2c1)CCCCC3 | 0 | 0 | 0 | 63 | 0 | 0
CCNC(=S)N1CCN(c2ccc([N+](=O)[O-])cc2)CC1 | 0 | 0 | 0 | 0 | 0 | 0
CC(=O)NC(c1cccc([N+](=O)[O-])c1)c1ccc2cccnc2c1O (centres undefined) | 0 | 0 | 0 | 62 | 0 | 91
COc1cc(C2C(C#N)=C(N)Oc3cc(O)ccc32)cc(OC)c1OC (centres undefined) | 0 | 0 | 0 | 0 | 0 | 0
Cc1ccc(N2CCN(C3=NC(=O)/C(=C\c4cn[nH]c4-c4ccccc4)S3)CC2)cc1 | 0 | 0 | 0 | 69 | 0 | 0
Cc1ccc(N=Cc2c(O)c3ccccc3oc2=O)c(C)c1 | 0 | 55 | 57 | 0 | 0 | 0
CCOc1ccc(/C=N/NC(=O)c2c(-c3ccccc3)noc2C)cc1 | 0 | 0 | 0 | 0 | 0 | 0
CC(Cc1ccccc1)N1C(=O)c2cccc([N+](=O)[O-])c2C1=O (centres undefined) | 0 | 0 | 0 | 0 | 0 | 0
Cc1ccc(C(=O)Oc2cc(C)n(C)c(=O)c2)cc1 | 0 | 0 | 54 | 0 | 0 | 0
Cc1cc(C2=NNC(=NCCc3ccccc3)SC2)c(C)n1-c1c(C)n(C)n(-c2ccccc2)c1=O | 0 | 0 | 57 | 0 | 0 | 0

Compound activity as filed in PubChem.
